# ChEMBL document CHEMBL3988442, “University of Dundee, Small-Polar-MMV Screening Library” (2021)
# Out of some 48,000 compounds screened, about 13,000 (27%) showed an effect of 50% or more. The list shows a part of the results.
# System: Wolbachia pipientis
# Assay: Anti-Wolbachia Cell-Based Screen
# Assay type: functional
# Design: scale not given: in the data most compounds retested in dose-response had high values
# Conditions: 5 µM
row,SMILES,Percent Effect [%]
1,O=C(O)C(F)(F)F.c1cnc(N2CCOCC3(CN(Cc4nccs4)CCO3)C2)nc1 (stereo not drawn),8.217
2,O=C(CC1CC1)N1C[C@H]2CCN[C@H]2C1,112.4
3,Cc1nnc(N2CCCC3(CN(Cc4ccncc4)CCO3)C2)o1.O=C(O)C(F)(F)F.O=C(O)C(F)(F)F (stereo not drawn),-4.396
4,CCN1CCN(C(=O)Cc2ccc(S(=O)(=O)C(F)F)cc2)CC1,-2.606
5,CO[C@@H]1CCN(S(=O)(=O)N(C)C)[C@@H]2CN(Cc3ccncc3)C[C@@H]21.O=C(O)C(F)(F)F.O=C(O)C(F)(F)F,7.733
6,CO[C@@H]1CCN(c2ncc(F)cn2)[C@@H]2CN(CC3CC3)C[C@@H]21,9.085
7,Cc1oc(-c2ccco2)nc1CC(=O)N1CCN(C2CCC2)CC1,0.04228
8,Cc1cccc(C)c1NC(=O)CNC(C)Cc1ccsc1 (stereo not drawn),-3.648
9,COC[C@H]1CC[C@@H]2[C@@H](CCN2Cc2ccco2)O1.O=C(O)C(F)(F)F,137.5
10,CC(C)NC(=O)c1ccc2c(c1)C1(CCN(C)CC1)C(=O)N2.O=C(O)C(F)(F)F,109.7
11,CCO[C@H]1CN(CC2CC2)[C@@H]2CCCO[C@H]12.O=C(O)C(F)(F)F,109.7
12,COCCN1CCC12CCN(C(=O)c1ccc(C)nc1)C2.O=C(O)C(F)(F)F (stereo not drawn),107.4
13,Cc1ccccc1CNCC(O)c1ccc(OC(C)C)cc1 (stereo not drawn),14.53
14,O=C(O)C(F)(F)F.O=C1[C@@H]2CN(Cc3ccccn3)C[C@H]2CCN1c1cncnc1,16.77
15,Cc1cnc(N2CCC3(CC2)COCCN(C(C)C)C3)nc1.O=C(O)C(F)(F)F,7.175
16,CN1CCN(C(=O)Cc2csc(-c3ccsc3)n2)C(c2ccccc2)C1 (stereo not drawn),-6.196
17,O=C(N[C@H]1CN(Cc2cccs2)[C@@H]2CCCO[C@H]12)c1cccnc1.O=C(O)C(F)(F)F.O=C(O)C(F)(F)F,-1.494
18,Cc1cc(CC(=O)N2CCN(C)[C@@H]3CS(=O)(=O)C[C@@H]32)ccc1F,-18.64
19,O=C(N1CCCO1)[C@@]12CCO[C@@H]1CCN(Cc1ccccn1)C2.O=C(O)C(F)(F)F.O=C(O)C(F)(F)F,114.4
20,Cc1cccc(CN2CC3C[C@]3(NC(=O)c3ccoc3)C2)n1 (stereo partly drawn),-6.434
21,COc1ccccc1CC(=O)N(CCN1CCOCC1)Cc1ccco1,0.5032

row,SMILES,Percent Effect [%]
1,Cc1ccc(CC(=O)N2CCCN(Cc3nccn3C)CC2)cn1,118.2
2,Cc1nc(CN2CCO[C@@H]3CC(COc4ccccn4)C[C@H]32)cs1.O=C(O)C(F)(F)F.O=C(O)C(F)(F)F (stereo partly drawn),94.34
3,O=S(=O)(c1ccccc1)N1C[C@@H]2CCN[C@@H]2C1,-39.01
4,Cc1cc(C)c(CNc2ncnc3ccsc23)c(=O)[nH]1,1.6
5,CN1CCCC(c2n[nH]c3ncccc23)C1 (stereo not drawn),-5.321
6,CS(=O)(=O)N1CCC(Nc2ccc(C#N)c(C(F)(F)F)c2)CC1,-23.63
7,CCc1noc(CN2CCOC3(CCCC3)C2)n1,98.78
8,O=C1CO[C@@H]2CN(C3CCOCC3)C[C@H]2N1Cc1ccncc1,117.1
9,O=C(Cc1csc(-c2ncccn2)n1)N1CCN2CCCCC2C1 (stereo not drawn),6.768
10,CC(C)(C)CC(=O)N1C[C@H]2CCN[C@H]2C1,123.1
11,Cc1cccc(CN2C[C@@H]3COC[C@H](NS(C)(=O)=O)[C@@H]3C2)n1.O=C(O)C(F)(F)F.O=C(O)C(F)(F)F,86.62
12,O=C1CO[C@H]2CN(C3CCOCC3)C[C@H]2N1Cc1ccccn1,-4.247
13,CC(C)c1ocnc1C(=O)N1CCC2(CC1)OCCO2,-1.453
14,COCCn1c(C(=O)NC(C(N)=O)C(C)C)cc2ccccc21 (stereo not drawn),-3.087
15,Cc1nc(CN2CCN(C(=O)COc3c(C)ccc(C)c3C)CC2)no1,0.1735
16,Cc1cccc(CO[C@@H]2CC[C@H]3[C@H]2OCCN3Cc2ccsc2)n1.O=C(O)C(F)(F)F.O=C(O)C(F)(F)F,-22.6
17,CSc1nccc(N2CCN(C)C3(CCNC(=O)CC3)C2)n1 (stereo not drawn),-8.805
18,Cc1cnc(N2C[C@H]3CCN(CC4CC4)C[C@H]3C2)nc1.O=C(O)C(F)(F)F,15.24
19,N#Cc1cnc2ccccc2c1N1CCNCC1,-0.76
20,CC[C@H](C)[C@@H](CO)NC(C)Cc1ccccc1F (stereo partly drawn),127.2
21,O=C(c1cn(Cc2ccccc2)c2ncccc12)N1CCCCC1,137.3

row,SMILES,Percent Effect [%]
1,CC1COC2(CCN(C(=O)c3ncoc3C(C)C)CC2)O1 (stereo not drawn),0.05226
2,CN(C)c1ncc2c(n1)C1(CCN(Cc3ccccc3)C1)COC2.O=C(O)C(F)(F)F (stereo not drawn),-5.323
3,CCn1ccnc1CN1CCCN(C(=O)Cc2ccc(C)s2)CC1,99.83
4,CCc1nc(CN2CCCN(C(=O)Cc3cccs3)CC2)cs1,-3.679
5,O=c1[nH]ccn1CCCN1CC=C(c2cnn(-c3ccccc3)c2)CC1,2.052
6,CCN(CC)C[C@H]1CN2CC[C@H]1C[C@@H]2CNC(=O)Nc1ccsc1,12.78
7,CCCN(CC)c1cc(C2CCNCC2)nc(C)n1,112.1
8,COCCN1CCN(c2ccc(C)nn2)Cc2cccnc21.O=C(O)C(F)(F)F,-12.27
9,Cc1ccnc(OC[C@@]23CCO[C@@H]2CCN(C2CCC2)C3)n1.O=C(O)C(F)(F)F,-3.433
10,O=C(CC1CC1)N[C@@H]1CN(Cc2ccccn2)C[C@@H]2CCCO[C@@H]21.O=C(O)C(F)(F)F.O=C(O)C(F)(F)F,-3.839
11,O=C1N(Cc2ccccn2)C[C@H]2CN(C3CCOCC3)CCN12,0.5644
12,CCOCc1nc2c(c(N3CCN4CCCC4C3)n1)CCNCC2 (stereo not drawn),3.786
13,c1ccc(CN2CC[C@H]3CO[C@H](CNc4ncccn4)[C@H]3C2)nc1,-4.696
14,CCS(=O)(=O)N1CCN(CCOC)c2ncccc2C1,117.1
15,CCS(=O)(=O)N1CCC2(C1)C(=O)N(C)CCN2Cc1ccncc1.O=C(O)C(F)(F)F.O=C(O)C(F)(F)F (stereo not drawn),-0.1551
16,Cc1noc(C)c1CN1C[C@@H]2C[C@H](C(=O)NCC3CC3)N(C)[C@@H]2C1.O=C(O)C(F)(F)F.O=C(O)C(F)(F)F,97.39
17,CC[C@H]1CN2CC[C@H]1C[C@@H]2CNCc1ccc2c(c1)OCO2,5.104
18,Cc1cc(C)nc(C2CCCNC2)n1.Cl.Cl (stereo not drawn),131.4
19,Cc1cccc(CN2CC[C@@H]3[C@@H]2CCN3C(=O)Cc2cccs2)n1.O=C(O)C(F)(F)F.O=C(O)C(F)(F)F,101.6
20,CO[C@@H]1CC[C@H]2[C@H]1OCCN2CC1CCOCC1.O=C(O)C(F)(F)F,4.293
21,O=C(N[C@H]1COC[C@@H]1N1CCCC1)c1csc(Cc2ccccc2)n1,115.4
